# The sample as a whole holds a higher share of hits than the screen did.
# C diff HTS – inhibitors of Clostridium difficile growth | Clostridium difficile clinical isolate growth, OD600, 24 h; hits give low values | growth activity, negative = inhibition, % at 16 µg/mL (by protocol) | actives 0.25% (n = 86,000);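 active means mean growth activity at or below -80% and every replicate also at or below -80%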
# Hits are given with their value; 0 = inactive; ! = not confirmed by another sample.
SMILES,C diff HTS
O=C(C[C@H]1CC[C@@H]2[C@H](COC[C@H](O)CN2C(=O)Nc2cc(Cl)cc(Cl)c2)O1)N1CCOCC1,-92!
COc1ccc2c3c(n(C)c2c1)[C@@H](CO)N(C(=O)C1CCOCC1)CC31CCN(Cc2cccc(F)c2)CC1,0
C[C@@H]1CCCCO[C@H](CN(C)Cc2ccc3c(c2)OCO3)[C@H](C)CN([C@@H](C)CO)C(=O)c2cc(NC(=O)Nc3ccc(C(F)(F)F)cc3)ccc2O1,0
O=C(NCC1CC1)[C@H]1[C@H](CO)[C@H]2Cn3c(ccc(C4=CCCC4)c3=O)[C@@H]1N2C(=O)C1CC1,0
C[C@H]1CN([C@@H](C)CO)C(=O)c2cccc(NC(=O)c3nc4ccccc4s3)c2O[C@H]1CN(C)Cc1ccc(Oc2ccccc2)cc1,0
COc1ccc(NC(=O)N2CC[C@@H]3[C@H]2c2cc(Br)ccc2N(C)[C@H]3CO)cc1,0
O=C(C[C@H]1CC[C@@H]2[C@H](COC[C@@H](O)CN2C(=O)Nc2cccc(Cl)c2)O1)N1CCCCC1,0
COc1ccc2c3c(n(C)c2c1)[C@@H](CO)N(C)CC31CN(S(=O)(=O)c2cccc(F)c2)C1,0
O=C(Cc1ccccn1)N1CC2(C1)[C@H](c1ccccc1)[C@@H](CO)N2C(=O)c1ccccc1,0
C[C@H](CO)N1C[C@H](C)[C@H](CN(C)Cc2ccc3c(c2)OCO3)OCCCC[C@H](C)Oc2ccc(NC(=O)Nc3ccc(C(F)(F)F)cc3)cc2C1=O,0
CC(C)NC(=O)N(C)C[C@H]1OCCCC[C@@H](C)Oc2ccc(NC(=O)c3ccncc3)cc2C(=O)N([C@@H](C)CO)C[C@H]1C,0
COc1ccc(-c2ccc(C3[C@@H]4CN(Cc5ccccn5)C[C@H]3N4)cc2)cc1 (some centres not stated),0
COc1cccc(C#Cc2ccc3c(c2)[C@@H]2[C@@H](CCN2C(=O)c2ccccc2F)[C@@H](CO)N3C)c1,-97
Cc1ccc(S(=O)(=O)Nc2ccc3c(c2)CC(=O)N([C@@H](C)CO)C[C@@H](C)[C@H](CN(C)S(=O)(=O)c2c(C)noc2C)O3)cc1,0
C[C@@H]1CCCCO[C@@H](CN(C)Cc2ccc3c(c2)OCO3)[C@@H](C)CN([C@H](C)CO)C(=O)c2cc(NC(=O)Nc3ccc(C(F)(F)F)cc3)ccc2O1,0
O=C(C[C@@H]1CC[C@@H]2[C@H](COC[C@H](O)CN2C(=O)Nc2cc(Cl)cc(Cl)c2)O1)N1CCOCC1,-101!
COc1ccc(NC(=O)N(C)C[C@@H]2Oc3ccc(NS(=O)(=O)c4ccccc4)cc3CC(=O)N([C@H](C)CO)C[C@@H]2C)cc1,0
COc1cccc(CN2C[C@@H]3N[C@H](C2)C3c2ccc(-c3ccccc3F)cc2)c1 (some centres not stated),-94
C[C@H]1CCCCO[C@H](CN(C)Cc2ccc3c(c2)OCO3)[C@@H](C)CN([C@@H](C)CO)C(=O)c2cc(NC(=O)Nc3ccc(C(F)(F)F)cc3)ccc2O1,0
O=C(C[C@@H]1CC[C@H]2[C@@H](COC[C@H](O)CN2C(=O)Nc2ccc(Cl)cc2)O1)N1CCCCC1,0
C[C@@H]1CCCCO[C@H](CN(C)Cc2ccc3c(c2)OCO3)[C@@H](C)CN([C@@H](C)CO)C(=O)c2cc(NC(=O)Nc3ccc(C(F)(F)F)cc3)ccc2O1,-100
COc1cccc(CN2C[C@@H]3N[C@H](C2)C3c2ccc(-c3ccccc3C)cc2)c1 (some centres not stated),-96
C[C@@H]1CN([C@H](C)CO)C(=O)c2cc(N(C)C)ccc2O[C@@H]1CN(C)C,0
Cc1ccccc1-c1ccc(C2[C@@H]3CN(C(=O)Cc4ccccc4)C[C@H]2N3)cc1 (some centres not stated),0
COc1cccc(CN2C[C@@H]3N[C@H](C2)C3c2ccc(-c3ccncc3)cc2)c1 (some centres not stated),0
SMILES,C diff HTS
COc1cccc(-c2ccc(C3[C@@H]4CN(C(=O)C5CCCC5)C[C@H]3N4)cc2)c1 (some centres not stated),0
[N-]=[N+]=NCCNC(=O)Nc1ccccc1,0
COc1ccc(-c2ccc(C3[C@@H]4CN(Cc5cccc(OC)c5)C[C@H]3N4)cc2)cc1 (some centres not stated),-81!
O=C(C1=C[C@H](C2CCCCC2)C[C@H](OCc2ccc(CO)cc2)O1)N1CCCC1,0
COCC(=O)Nc1ccc2c(c1)OC[C@@H](C)N(C(=O)C1CCCC1)C[C@@H](C)[C@@H](OC)CN(C)C2=O,0
Cc1cccc(S(=O)(=O)N2C[C@@H]3N[C@H](C2)C3c2ccc(-c3cccnc3)cc2)c1 (some centres not stated),0
O=C(CN1CCOCC1)NCC[C@H]1CC[C@@H](NC(=O)Nc2ccc(Cl)cc2)[C@H](CO)O1,0
C[C@@H]1CN([C@@H](C)CO)C(=O)c2cccc(NC(=O)CCCCCC(=O)Nc3ccccc3N)c2O[C@@H]1CN(C)C(=O)Nc1ccc(C(F)(F)F)cc1,0
O=S(=O)(c1ccc(F)cc1)N1CC[C@@H]2[C@@H](CO)Nc3ccc(C#Cc4cccc(F)c4)cc3[C@@H]21,0
